Assay results taken from the supplement of paper PMC10849652.
Targets with a hit are over-represented here; the source holds about 7,900 in all. About 0.6% of all pairs of compound and target were hits.

Experiments:
Assay in all cases: log2 fold change, soluble protein after heating vs DMSO (PISA); higher = thermal stabilisation; K562 cells, 10 uM, 30 min; active = over 0.2 and 3.5 SD of the protein, either way, in both replicates (recomputed)
erlotinib = compound: C#Cc1cccc(Nc2ncnc3cc(OCCOC)c(OCCOC)cc23)c1 [erlotinib]
Method in brief: (§1)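 K562 cells at 2×10^6 cells/mL were treated for 30 min with 10 μM compound, and aliquots were heated for 3 min over 48°C-58°C before pooling. Extraction used PBS with 0.5% NP-40 at 4°C, and soluble protein was the supernatant after 21,000xg for 90 min, measured by TMTpro 16plex LC-MS/MS with channel sums equalised. Thermal stability values, relative to control samples and from duplicates, are log2 fold changes.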

[1] = compound: C/C(=N\NC(=O)C1=CC(=CC=C1)S(=O)(=O)N2CCOCC2)/C3=C(C=CC(=C3)Cl)O
Method in brief: as §1

[2] = compound: C1=CC(=C(C=C1Cl)C2=NC3=NC=CN=C3C(=N2)NC4=CC=NC=C4)F
Method in brief: as §1

[3] = compound: C1=CC(=CC=C1C2=NC3=C(N2)C=C(C=C3)C(=O)N)OC4=CC=C(C=C4)Cl
Method in brief: as §1

[4] = compound: C1=CC2=C(C=CC(=C2)/C=C\3/C(=O)NC(=NCC4=CC=CS4)S3)N=C1
Method in brief: as §1

[5] = compound: C1=CC2=NC=CN=C2C=C1/C=C/3\C(=O)NC(=O)S3
Method in brief: as §1

[6] = compound: C1=CC=C(C=C1)C2=NC(=C(N2)C3=CC=NC=C3)C4=CC(=C(C=C4)Cl)O
Method in brief: as §1

[7] = compound: C1=CC=C2C(=C1)C3=NNC4=CC=CC(=C43)C2=O
Method in brief: as §1

[8] = compound: C1CCN(C1)C(=O)NC2=CC=CC(=C2)NC3=NC=C(C(=N3)NCCC4=CN=CN4)Br
Method in brief: as §1

[9] = compound: C1CN(CCC1(CC2=CC=C(C=C2)Cl)N)C3=NC=NC4=C3C=CN4
Method in brief: as §1

Measured: log2 fold change

FOXK1 (UniProt P85037)
inactive: erlotinib 0.113 | [1] 0 | [2] 0.054 | [3] -0.307 | [4] 0.425 | [5] 0.355 | [6] -0.075 | [7] 0.61 | [8] 0.394 | [9] 0.352

FLNA (UniProt P21333)
inactive: erlotinib 0.022 | [1] 0.072 | [2] -0.002 | [3] -0.032 | [4] -0.022 | [5] 0.005 | [6] 0.013 | [7] -0.017 | [8] -0.018 | [9] -0.133

FUBP3 (UniProt Q96I24)
Sequence of UniProt Q96I24 (Q96I24 whole entry, looked up): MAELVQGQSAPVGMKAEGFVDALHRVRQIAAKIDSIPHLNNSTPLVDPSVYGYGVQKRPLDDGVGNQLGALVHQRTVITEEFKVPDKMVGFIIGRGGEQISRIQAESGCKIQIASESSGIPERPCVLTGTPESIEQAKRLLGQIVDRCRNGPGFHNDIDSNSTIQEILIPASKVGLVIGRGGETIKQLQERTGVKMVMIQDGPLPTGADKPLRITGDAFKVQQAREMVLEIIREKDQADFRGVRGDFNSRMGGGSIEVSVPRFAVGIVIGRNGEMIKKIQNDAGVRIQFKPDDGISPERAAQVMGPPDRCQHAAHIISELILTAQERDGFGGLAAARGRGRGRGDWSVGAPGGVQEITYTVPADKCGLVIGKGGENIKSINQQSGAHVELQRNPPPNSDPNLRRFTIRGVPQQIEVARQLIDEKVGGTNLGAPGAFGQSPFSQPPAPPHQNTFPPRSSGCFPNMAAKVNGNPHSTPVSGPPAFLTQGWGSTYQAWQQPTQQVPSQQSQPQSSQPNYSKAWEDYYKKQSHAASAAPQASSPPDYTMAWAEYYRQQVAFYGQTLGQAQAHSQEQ
inactive: erlotinib -0.059 | [1] 0.007 | [2] 0.084 | [3] 0.019 | [4] -0.014 | [5] 0.069 | [6] -0.017 | [7] 0.002 | [8] 0.009 | [9] 0.036

GCLM (UniProt P48507)
inactive: erlotinib -0.054 | [1] 0.199 | [2] 0.014 | [3] -0.019 | [4] -0.078 | [5] 0.088 | [6] -0.006 | [7] 0.064 | [8] -0.008 | [9] -0.035

HMGN1 (UniProt P05114)
Sequence of UniProt P05114 (P05114 whole entry, looked up): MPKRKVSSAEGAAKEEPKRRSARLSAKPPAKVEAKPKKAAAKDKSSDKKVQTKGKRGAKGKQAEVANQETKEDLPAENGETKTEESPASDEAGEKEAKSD
inactive: erlotinib -0.069 | [1] -0.114 | [2] -0.011 | [3] 0.066 | [4] -0.114 | [5] 0.045 | [6] -0.062 | [7] -0.059 | [8] 0.029 | [9] -0.028

GMEB1 (UniProt Q9Y692)
inactive: erlotinib 0.106 | [1] 0.071 | [2] 0.012 | [3] -0.005 | [4] -0.006 | [5] 0.009 | [6] -0.027 | [7] -0.089 | [8] 0.004 | [9] 0.036

HRC (UniProt P23327)
Sequence of UniProt P23327 (P23327 whole entry, looked up): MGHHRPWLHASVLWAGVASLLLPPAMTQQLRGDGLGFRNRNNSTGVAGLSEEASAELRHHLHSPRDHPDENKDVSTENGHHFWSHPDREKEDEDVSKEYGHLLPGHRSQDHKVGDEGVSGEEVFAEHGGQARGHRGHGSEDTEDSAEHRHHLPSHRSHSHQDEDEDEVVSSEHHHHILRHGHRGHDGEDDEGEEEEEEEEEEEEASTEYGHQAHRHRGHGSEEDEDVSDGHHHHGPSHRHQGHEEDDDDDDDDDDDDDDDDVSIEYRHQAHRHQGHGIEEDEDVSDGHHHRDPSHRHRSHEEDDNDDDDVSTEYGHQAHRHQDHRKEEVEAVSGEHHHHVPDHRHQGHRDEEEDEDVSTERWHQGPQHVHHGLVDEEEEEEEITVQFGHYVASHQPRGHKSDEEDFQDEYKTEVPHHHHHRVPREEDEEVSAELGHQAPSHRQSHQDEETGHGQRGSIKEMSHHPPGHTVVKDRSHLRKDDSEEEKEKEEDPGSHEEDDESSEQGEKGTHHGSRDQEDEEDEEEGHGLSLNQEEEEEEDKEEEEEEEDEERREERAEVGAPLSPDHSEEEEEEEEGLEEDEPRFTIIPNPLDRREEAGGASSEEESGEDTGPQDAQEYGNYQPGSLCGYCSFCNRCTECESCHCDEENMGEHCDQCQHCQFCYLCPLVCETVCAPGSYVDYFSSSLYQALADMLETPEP
inactive: erlotinib 0.012 | [1] -0.056 | [2] 0.042 | [3] -0.018 | [4] 0.005 | [5] 0.023 | [6] -0.021 | [7] -0.087 | [8] 0.041 | [9] 0.045

GDE1 (UniProt Q9NZC3)
Sequence of UniProt Q9NZC3 (Q9NZC3 whole entry, looked up): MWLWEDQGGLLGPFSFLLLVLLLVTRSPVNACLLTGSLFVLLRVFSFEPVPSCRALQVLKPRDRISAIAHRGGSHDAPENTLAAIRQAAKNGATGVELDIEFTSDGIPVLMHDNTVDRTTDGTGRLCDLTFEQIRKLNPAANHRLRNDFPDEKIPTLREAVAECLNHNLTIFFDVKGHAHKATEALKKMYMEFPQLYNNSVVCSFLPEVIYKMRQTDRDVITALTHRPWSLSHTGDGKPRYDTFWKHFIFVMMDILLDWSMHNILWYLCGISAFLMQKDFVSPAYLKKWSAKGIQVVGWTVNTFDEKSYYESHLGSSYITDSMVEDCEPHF
inactive: erlotinib 0.014 | [1] 0.065 | [2] 0.055 | [3] 0.019 | [4] -0.047 | [5] 0.05 | [6] -0.029 | [7] -0.023 | [8] 0.003 | [9] 0.13

GEMIN5 (UniProt Q8TEQ6)
inactive: erlotinib -0.007 | [1] 0.066 | [2] -0.049 | [3] 0.023 | [4] 0.037 | [5] 0.045 | [6] 0.01 | [7] 0.01 | [8] 0.015 | [9] 0.017

GABARAPL1 isoform 2 (UniProt Q9H0R8)
inactive: erlotinib 0.071 | [1] -0.012 | [2] -0.023 | [3] -0.029 | [4] 0.074 | [5] -0.033 | [6] -0.001 | [7] 0.02 | [8] -0.02 | [9] 0.016

HNRNPUL1 (UniProt Q9BUJ2)
Sequence of UniProt Q9BUJ2 (Q9BUJ2 whole entry, looked up): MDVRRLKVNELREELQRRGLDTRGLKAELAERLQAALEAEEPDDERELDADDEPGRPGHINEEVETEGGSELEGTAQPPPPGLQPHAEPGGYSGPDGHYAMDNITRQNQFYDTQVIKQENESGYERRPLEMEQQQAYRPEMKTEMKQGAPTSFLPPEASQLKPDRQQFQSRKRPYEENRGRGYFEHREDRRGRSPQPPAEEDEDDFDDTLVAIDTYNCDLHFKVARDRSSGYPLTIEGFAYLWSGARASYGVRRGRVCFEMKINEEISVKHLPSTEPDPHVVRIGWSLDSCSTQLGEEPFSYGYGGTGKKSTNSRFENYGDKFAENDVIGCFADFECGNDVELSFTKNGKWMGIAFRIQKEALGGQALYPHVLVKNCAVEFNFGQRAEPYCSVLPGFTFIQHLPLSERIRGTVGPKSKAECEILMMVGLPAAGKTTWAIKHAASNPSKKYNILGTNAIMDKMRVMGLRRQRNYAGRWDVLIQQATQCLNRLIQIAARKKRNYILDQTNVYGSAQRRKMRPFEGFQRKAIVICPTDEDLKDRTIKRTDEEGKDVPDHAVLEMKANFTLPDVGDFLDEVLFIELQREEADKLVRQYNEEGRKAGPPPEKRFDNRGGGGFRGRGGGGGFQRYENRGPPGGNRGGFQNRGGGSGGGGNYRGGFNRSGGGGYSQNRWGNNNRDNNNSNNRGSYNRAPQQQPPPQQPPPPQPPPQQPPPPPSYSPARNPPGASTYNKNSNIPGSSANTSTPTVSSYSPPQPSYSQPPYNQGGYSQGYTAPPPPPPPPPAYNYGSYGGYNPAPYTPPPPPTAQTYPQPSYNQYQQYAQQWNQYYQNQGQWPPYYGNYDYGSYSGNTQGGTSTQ
inactive: erlotinib 0.022 | [1] -0.009 | [2] 0.018 | [3] -0.012 | [4] 0.001 | [5] -0.01 | [6] 0.004 | [7] 0.014 | [8] 0.029 | [9] -0.048

GPD1 (UniProt P21695)
inactive: erlotinib 0.55 | [1] -0.084 | [2] -0.075 | [3] -0.305 | [4] 0.129 | [5] -0.149 | [6] -0.003 | [7] -0.047 | [8] -0.043 | [9] 0.032

HSD17B12 (UniProt Q53GQ0)
active: [3] 0.346
inactive: erlotinib 0.004 | [1] 0.067 | [2] 0.02 | [4] 0.025 | [5] -0.012 | [6] 0.027 | [7] 0.064 | [8] -0.028 | [9] 0.124

HNRNPH2 (UniProt P55795)
Sequence of UniProt P55795 (P55795 whole entry, looked up): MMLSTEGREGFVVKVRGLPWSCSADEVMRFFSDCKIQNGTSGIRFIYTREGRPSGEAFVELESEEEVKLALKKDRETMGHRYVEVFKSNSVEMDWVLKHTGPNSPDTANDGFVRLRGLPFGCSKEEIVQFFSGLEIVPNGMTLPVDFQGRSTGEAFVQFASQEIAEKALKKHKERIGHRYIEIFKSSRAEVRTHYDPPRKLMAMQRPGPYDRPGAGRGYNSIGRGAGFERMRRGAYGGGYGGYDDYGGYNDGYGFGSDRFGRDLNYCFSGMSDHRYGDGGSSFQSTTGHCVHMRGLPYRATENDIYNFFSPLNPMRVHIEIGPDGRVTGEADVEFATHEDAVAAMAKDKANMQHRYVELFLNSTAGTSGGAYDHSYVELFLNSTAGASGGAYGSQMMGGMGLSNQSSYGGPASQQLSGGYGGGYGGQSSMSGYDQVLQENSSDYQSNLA
inactive: erlotinib 0.019 | [1] 0.17 | [2] 0.037 | [3] -0.028 | [4] 0.112 | [5] -0.031 | [6] -0.047 | [7] -0.016 | [8] -0.068 | [9] 0.024

GDPD1 (UniProt Q8N9F7)
inactive: erlotinib 0.077 | [1] 0.024 | [2] -0.061 | [3] -0.018 | [4] -0.015 | [5] 0.01 | [6] 0.048 | [7] -0.018 | [8] -0.037 | [9] 0.024

FBXO3 (UniProt Q9UK99)
Sequence of UniProt Q9UK99 (Q9UK99 whole entry, looked up): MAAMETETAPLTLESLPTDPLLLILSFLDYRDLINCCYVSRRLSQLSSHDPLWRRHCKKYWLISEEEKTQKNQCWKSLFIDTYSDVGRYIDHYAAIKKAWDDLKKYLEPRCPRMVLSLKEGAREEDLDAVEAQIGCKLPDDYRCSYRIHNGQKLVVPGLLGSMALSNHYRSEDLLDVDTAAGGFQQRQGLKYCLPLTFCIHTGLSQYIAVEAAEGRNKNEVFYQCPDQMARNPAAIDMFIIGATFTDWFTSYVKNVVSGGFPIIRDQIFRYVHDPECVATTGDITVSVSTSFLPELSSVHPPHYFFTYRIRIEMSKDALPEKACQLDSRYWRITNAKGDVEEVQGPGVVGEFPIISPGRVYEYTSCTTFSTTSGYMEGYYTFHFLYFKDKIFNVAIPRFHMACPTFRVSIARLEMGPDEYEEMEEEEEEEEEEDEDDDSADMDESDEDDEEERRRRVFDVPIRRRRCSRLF
inactive: erlotinib 0.01 | [1] 0.044 | [2] 0.141 | [3] -0.018 | [4] -0.038 | [5] 0.062 | [6] 0.112 | [7] -0.003 | [8] -0.029 | [9] 0.002

HDAC7 isoform 5 (UniProt Q8WUI4)
inactive: erlotinib 0.025 | [1] 0.057 | [2] -0.08 | [3] 0.007 | [4] -0.126 | [5] -0.008 | [6] -0.037 | [7] -0.171 | [8] -0.056 | [9] 0.025

FKBP4 (UniProt Q02790)
inactive: erlotinib -0.04 | [1] 0.07 | [2] 0.055 | [3] -0.042 | [4] 0.017 | [5] 0.007 | [6] 0.036 | [7] 0.047 | [8] 0.016 | [9] -0.033

HOMER1 (UniProt Q86YM7)
inactive: erlotinib -0.103 | [1] -0.015 | [2] -0.05 | [3] 0.016 | [4] 0.021 | [5] 0.074 | [6] -0.057 | [7] -0.015 | [8] 0.062 | [9] -0.011

IFT74 (UniProt Q96LB3)
inactive: erlotinib 0.248 | [2] 0.125 | [3] -0.352 | [4] 0.087 | [5] -0.033 | [6] 0.211 | [7] -0.038 | [8] -0.076 | [9] 0.337
active: [1] -0.95

HDGFL2 (UniProt Q7Z4V5)
inactive: erlotinib 0.002 | [1] 0.001 | [2] 0.042 | [3] -0.006 | [4] -0.046 | [5] 0.048 | [6] -0.01 | [7] -0.046 | [8] 0.033 | [9] 0.057

GNAI3 (UniProt P08754)
Sequence of UniProt P08754 (P08754 whole entry, looked up): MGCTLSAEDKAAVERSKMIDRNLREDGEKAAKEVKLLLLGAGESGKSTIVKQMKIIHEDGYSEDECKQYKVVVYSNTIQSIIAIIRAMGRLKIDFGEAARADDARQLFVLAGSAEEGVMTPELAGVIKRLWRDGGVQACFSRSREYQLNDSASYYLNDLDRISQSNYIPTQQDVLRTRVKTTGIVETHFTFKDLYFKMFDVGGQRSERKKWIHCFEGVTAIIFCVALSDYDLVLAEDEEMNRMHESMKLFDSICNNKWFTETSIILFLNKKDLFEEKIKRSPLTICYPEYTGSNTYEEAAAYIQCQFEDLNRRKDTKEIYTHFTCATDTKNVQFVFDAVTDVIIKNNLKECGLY
inactive: erlotinib -0.078 | [1] -0.038 | [2] -0.01 | [3] 0.205 | [4] 0.021 | [5] 0 | [6] 0.036 | [7] -0.026 | [8] -0.047 | [9] 0.026

FHOD1 (UniProt Q9Y613)
Sequence of UniProt Q9Y613 (Q9Y613 whole entry, looked up): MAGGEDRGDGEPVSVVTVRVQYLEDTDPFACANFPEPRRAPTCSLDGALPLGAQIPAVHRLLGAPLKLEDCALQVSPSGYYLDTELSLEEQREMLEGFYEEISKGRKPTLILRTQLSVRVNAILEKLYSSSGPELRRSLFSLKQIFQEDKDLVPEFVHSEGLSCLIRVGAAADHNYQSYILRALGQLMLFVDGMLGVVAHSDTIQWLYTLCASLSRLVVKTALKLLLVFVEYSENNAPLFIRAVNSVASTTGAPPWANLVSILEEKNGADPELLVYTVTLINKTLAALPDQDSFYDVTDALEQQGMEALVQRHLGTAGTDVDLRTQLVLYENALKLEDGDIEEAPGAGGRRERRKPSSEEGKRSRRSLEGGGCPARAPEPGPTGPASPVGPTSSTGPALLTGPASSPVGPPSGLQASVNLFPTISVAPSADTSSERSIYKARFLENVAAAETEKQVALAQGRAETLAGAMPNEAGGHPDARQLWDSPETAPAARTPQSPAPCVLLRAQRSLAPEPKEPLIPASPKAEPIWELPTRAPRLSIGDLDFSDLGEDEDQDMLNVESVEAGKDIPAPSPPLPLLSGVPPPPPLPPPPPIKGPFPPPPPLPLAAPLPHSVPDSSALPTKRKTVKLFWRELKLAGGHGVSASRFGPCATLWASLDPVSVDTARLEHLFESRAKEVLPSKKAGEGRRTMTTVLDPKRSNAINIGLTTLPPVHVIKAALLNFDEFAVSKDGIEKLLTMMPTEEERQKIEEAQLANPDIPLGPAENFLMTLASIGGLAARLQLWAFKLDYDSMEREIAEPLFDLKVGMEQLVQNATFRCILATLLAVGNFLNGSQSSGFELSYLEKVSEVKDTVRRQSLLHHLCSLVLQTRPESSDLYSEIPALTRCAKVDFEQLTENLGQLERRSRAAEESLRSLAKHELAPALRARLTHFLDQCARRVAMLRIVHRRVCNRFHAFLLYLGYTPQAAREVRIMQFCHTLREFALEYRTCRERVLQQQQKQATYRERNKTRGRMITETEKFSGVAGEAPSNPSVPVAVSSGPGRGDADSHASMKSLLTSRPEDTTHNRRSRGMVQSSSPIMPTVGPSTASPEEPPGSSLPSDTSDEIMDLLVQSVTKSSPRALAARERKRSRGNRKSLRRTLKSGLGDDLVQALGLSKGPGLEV
inactive: erlotinib -0.002 | [1] -0.259 | [2] -0.337 | [3] -0.059 | [4] 0.059 | [5] 0.146 | [6] -0.034 | [7] -0.007

HSPA8 (UniProt E9PK54)
inactive: erlotinib -0.008 | [1] 0 | [2] -0.346 | [3] 0.032 | [4] 0 | [5] 0.034 | [6] -0.211 | [7] -0.095 | [8] -0.056 | [9] -0.158

IDI1 isoform 2 (UniProt Q13907)
inactive: erlotinib 0.004 | [2] 0.03 | [3] -0.012 | [4] -0.033 | [5] -0.004 | [6] -0.038 | [7] 0.034 | [8] -0.02 | [9] 0.002
active: [1] -0.313

GLYR1 (UniProt Q49A26)
inactive: erlotinib -0.053 | [1] -0.211 | [2] -0.289 | [3] 0.05 | [4] -0.352 | [5] 0.1 | [6] -0.021 | [7] -0.034 | [8] 0.119 | [9] -0.03

GIGYF2 (UniProt Q6Y7W6)
inactive: erlotinib 0.062 | [1] 0.081 | [2] -0.022 | [3] -0.03 | [4] 0.05 | [5] 0.014 | [6] 0.009 | [7] 0.025 | [8] -0.039 | [9] -0.025

FMC1 (UniProt Q96HJ9)
inactive: erlotinib 0 | [1] 0.072 | [2] 0.083 | [3] 0.004 | [4] 0.108 | [5] -0.063 | [7] 0.001 | [8] -0.026 | [9] -0.042
active: [6] 0.319

GLS (UniProt O94925)
inactive: erlotinib 0.003 | [1] 0.105 | [2] 0.174 | [3] -0.107 | [4] -0.043 | [5] 0.14 | [6] 0.034 | [7] -0.023 | [8] -0.091 | [9] -0.03

GOPC (UniProt Q9HD26)
inactive: erlotinib 0.016 | [1] 0.051 | [2] -0.284 | [3] -0.178 | [4] -0.027 | [5] -0.147 | [6] -0.008 | [7] 0.265 | [8] -0.036 | [9] 0.06
